Screens: PubChem, National Center for Advancing Translational Sciences (NCATS)
IL1B secr inh: blocks inflammasome-driven IL-1 beta release; AID 743279; actives 4.7% (n = 360,000); activity change, % at 57.5 µM; THP-1 LPS/ATP IL-1B secretion, AlphaLISA, 16 h; hits give low values; in the data active = activity change below about -50%; inconclusive = mostly about -30% to -49%
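Secreted IL-1B measured by AlphaLISA bead assay after 16 h compound exposure of THP-1 cells; compounds (final up to 57.5 uM) added 1 h before LPS (250 ng/mL) and ATP (1.25 mM) stimulation; lower signal means less secretion.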
DT40 TDP1 no CPT: qHTS for Inhibitors of human tyrosyl-DNA phosphodiesterase 1 (TDP1): qHTS in cells in absence of CPT. DT40 Tdp1-/- hTDP1 cells, no CPT, ATP luminescence, 48 h. Potency, µM (doses to about 46.2 µM), for the others: at the highest dose activity change, negative = growth inhibition, usual class: inhibitors. actives 15% (n = 420,000). AID 686978, 2013; note: potency is the fitted concentration of half-maximal effect; nearly all actives have a fitted effect of over 55% in size
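Stably hTDP1-transfected Tdp1-null chicken DT40 cells were treated with library compounds minus camptothecin and grown for at least 48 hr at 37 °C, after which cellular ATP was quantified by luminescence.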
HT1080-NT tox: kills 2HG-producing HT-1080-NT fibrosarcoma cells. HT-1080-NT fibrosarcoma viability, CellTiter-Glo ATP luminescence, 48 h. Potency, µM (top dose mostly 46.1 µM), for inactives: top-dose activity, negative = less viability, hits mostly cytotoxic. actives 1.6% (n = 360,000). AID 686970;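 note: NT is the 2HG producing partner of a matched IDH1 knockdown line; potency is the fitted concentration of half-maximal effect; 0% = DMSO-treated cells and -100% = media-only wells without cells; nearly all actives have a fitted effect of over 55% in size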
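A 48-hour cytotoxicity screen used HT-1080-NT cells plated 2 hours before compound delivery. ATP-based CellTiter-Glo luminescence measured viability, normalized to DMSO and no-cell controls.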
TDP1 cell CPT: growth inhibition of DT40 Tdp1-/-;hTDP1 cells with camptothecin (screen for TDP1 inhibitors) | chicken DT40 Tdp1-/-;hTDP1 cells + 20 nM CPT, ATP luminescence, 48 h | Potency, µM (doses to about 46.2 µM), inactives show at the highest dose activity change, negative = growth inhibition, actives largely listed as inhibitors | actives 12% (n = 420,000); note: potency is the fitted concentration of half-maximal effect; nearly all actives have a fitted effect of over 55% in size
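Chicken DT40 Tdp1-/- cells complemented with human TDP1, 400 cells/well, exposed to compounds plus 20 nM camptothecin for at least 48 h at 37 C; viability read as ATP content by CellTiter-Glo luminescence.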
HT1080 IDH1KD tx: HT-1080 IDH1 knockdown cell toxicity (counter line). HT-1080 IDH1 knockdown viability, ATP luminescence, 48 h. Potency, µM (titrated, usually from 46.1 µM), for the others: at the highest dose activity, negative = toxicity, hits mostly cytotoxic. actives 2% (n = 360,000);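 note: potency is the fitted concentration of half-maximal effect; 0% = DMSO wells and -100% = cell-free medium wells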
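After a 2 h attachment period, IDH1KD HT-1080 cells took pin-transferred compound for 48 h at 37 °C; ATP-based luminescence after 10 min room-temperature reagent incubation reported viability.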
ELG1 repair inh: inhibitors of ELG1-dependent DNA repair in HEK293T cells | Potency, µM (titrated, usually from 46.1 µM), without a hit: at the top dose activity change, negative = inhibition, actives largely listed as inhibitors | HEK293T ELG1-luciferase reporter, luminescence, 16 h; DNA damage induced by 5-fluorouridine | actives 2.3% (n = 330,000); note: potency is the fitted concentration of half-maximal effect; nearly all actives have a fitted effect of over 55% in size
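5-Fluorouridine DNA damage + compound/DMSO, 2,000 cells/well, 16 h, 37 °C/5% CO2. ONE-Glo, 30 min RT, luminescence. Readout = decrease in reporter signal.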
The depositor's hits bear a star; u = inconclusive; x = not tested or not shown; [ ] = remark or other dose. In the library only some 19% were active in any assay of this set; here they are far more common. Unless noted, calls come from the whole dose curve; as a rule, active = well fitted curve in the direction sought with a large enough effect; inconclusive = small, poorly fitted or top-dose-only effect, or another doubt; inactive = no such curve, though single readings can be large; an effect the other way counts as inactive or inconclusive. Unless noted, % is set by controls: 0 for no effect and ±100 for the full control effect.

SMILES | IL1B secr inh | DT40 TDP1 no CPT | HT1080-NT tox | TDP1 cell CPT | HT1080 IDH1KD tx | ELG1 repair inh
O=c1c2ccccc2oc2ccc(NCCCN3CCOCC3)cc12 | -53* | -23% | -2% | u | -12% | u
Cc1cc(C)c(NC(=O)c2sc3nc4c(cc3c2N)C(=O)CC(C)(C)C4)c(C)c1 | -23 | 18µM* | 3% | u | -1% | -17%
C=CCOC(=O)C(C#N)c1nc2ccccc2nc1N1CCCC1 (stereo not drawn) | -10 | -19% | 1% | -6% | 0% | -10%
Nc1cc2c(cc1Br)-c1ccccc1C2=NO | -105* | u | 3% | 26µM* | -31% | x
COc1ccccc1/C=C(\C#N)c1nc(-c2cc3ccccc3oc2=O)cs1 | x | -18% | x | -15% | x | x
Cc1ccc(-c2nc3ccc([N+](=O)[O-])cc3[nH]2)cc1 | -15 | 21µM* | 7% | u | 20% | u
Cc1noc(C)c1-c1nc(NCc2cccs2)c2ccccc2n1 | x | 23µM* | x | u | x | x
CCOC(=O)c1cc(C)sc1/N=C/C1C(=O)CCCC1=O | 3 | -18% | 9% | -15% | -2% | 2%
COCCn1c(COc2ccc(C)cc2)nc2ccccc21 | u | u | -10% | u | -19% | u
Cc1cccc(C(=O)OCC(=O)NCc2ccc(Cl)cc2)c1 | 1 | u | -1% | -9% | 8% | x
COc1ccc(CC(=O)NNS(=O)(=O)c2ccc(F)cc2)cc1 | 15 | -23% | -2% | u | 4% | u
Nc1ncnc2nc(Cl)[nH]c12 | x | 0% | x | 0% | x | x
COc1ccc(Nc2c(-c3ccc(N4CCOCC4)cc3)nc3ncccn23)cc1OC | x | -25% | x | -14% | x | x
CN1CCN(CCCN(Cc2cccs2)C(=S)Nc2ccc(Cl)cc2)CC1 | -65* | u | -20% | u | -18% | 2%
CCCCCCCCN1C(=O)[C@H](CC(=O)N2CCN(C(=O)c3ccco3)CC2)C[C@@]2(C(=O)OCC)CCCC=C12 | 0 | u | u | u | u | x
CN(CCCNC(=O)c1nn(C)c2c1CS(=O)(=O)c1ccccc1-2)Cc1ccccc1 | -14 | 14% | -8% | -12% | -5% | 0%
O=[N+]([O-])c1cc(C=Nc2ccc3ccccc3c2)ccc1Br | -4 | 2.9µM* | -4% | 2.6µM* | -26% | u
C=CC[C@@H](CC(=O)N[C@H](CO)Cc1ccccc1)C(=O)N[C@@H](C)COC(=O)[C@@H](CC=C)Cc1ccc(F)cc1 | 20 | 18µM* | -10% | u | 0% | u
CSCCOC(=O)COc1ccc(/C=N/NC(=O)c2nn(C)cc2Cl)cc1 | -69* | u | -20% | -19% | -1% | u
